# Inconclusive results are not listed. Entries that show only a call come without a potency. Active and inactive are the calls of the source. Unless noted, calls come from the whole dose curve; as a rule, active = well fitted curve in the direction sought with a large enough effect; inconclusive = small, poorly fitted or top-dose-only effect, or another doubt; inactive = no such curve, though single readings can be large; an effect the other way counts as inactive or inconclusive.
# Experiments:
# [1] = molecular target: Pyruvate kinase PKM (Homo sapiens) (UniProt P14618); assay: qHTS Assay for Activators of Human Muscle Pyruvate Kinase (AID 954; active = well fitted curve in the direction sought with a large enough effect, not every such curve was filed as active); conditions: purified human muscle pyruvate kinase, luciferase-coupled luminescence, 1 h; series mostly up to 57.5 µM
# Sequence of Pyruvate kinase PKM (Homo sapiens) (P14618 whole entry, looked up): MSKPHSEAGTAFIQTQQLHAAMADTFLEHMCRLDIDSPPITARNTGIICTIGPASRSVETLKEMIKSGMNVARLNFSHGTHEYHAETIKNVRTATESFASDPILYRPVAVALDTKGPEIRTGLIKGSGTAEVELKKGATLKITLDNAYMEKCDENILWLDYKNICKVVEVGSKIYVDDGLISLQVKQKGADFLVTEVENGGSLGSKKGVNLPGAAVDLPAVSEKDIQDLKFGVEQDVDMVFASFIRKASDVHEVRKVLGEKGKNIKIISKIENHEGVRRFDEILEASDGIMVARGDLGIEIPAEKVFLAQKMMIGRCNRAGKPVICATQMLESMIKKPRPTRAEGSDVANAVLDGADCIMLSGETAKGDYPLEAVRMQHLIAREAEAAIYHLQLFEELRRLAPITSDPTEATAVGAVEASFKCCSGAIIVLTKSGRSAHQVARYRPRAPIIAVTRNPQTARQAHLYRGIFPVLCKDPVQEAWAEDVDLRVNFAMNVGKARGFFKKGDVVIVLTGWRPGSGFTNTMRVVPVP
# How it was run: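 Luminescence from a luciferase ATP-detection/stop reagent reported PKM2 activity. Reactions contained 0.1 nM purified human enzyme, 0.5 mM PEP, 0.1 mM ADP and 7 mM MgCl2 at pH 7.2, run 1 h at RT.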
# [2] = molecular target: Alpha-galactosidase (Coffea arabica) (UniProt Q42656); assay: Counterscreen for Glucocerebrosidase Inhibitors: qHTS Assay for Coffee Bean alpha-Galactosidase at pH 4.5 (AID 957); conditions: purified coffee bean alpha-galactosidase, fluorogenic substrate; series mostly up to 76.9 µM
# Sequence of Alpha-galactosidase (Coffea arabica) (Q42656 whole entry, looked up): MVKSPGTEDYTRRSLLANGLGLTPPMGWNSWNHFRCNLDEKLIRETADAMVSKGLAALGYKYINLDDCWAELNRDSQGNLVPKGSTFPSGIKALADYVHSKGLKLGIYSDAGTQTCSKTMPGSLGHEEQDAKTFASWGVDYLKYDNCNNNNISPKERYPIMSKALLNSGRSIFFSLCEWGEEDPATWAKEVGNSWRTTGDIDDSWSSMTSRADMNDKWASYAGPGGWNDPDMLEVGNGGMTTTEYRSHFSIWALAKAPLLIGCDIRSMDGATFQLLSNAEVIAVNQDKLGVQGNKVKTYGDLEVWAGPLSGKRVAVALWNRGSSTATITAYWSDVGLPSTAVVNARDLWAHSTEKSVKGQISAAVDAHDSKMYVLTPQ
# How it was run: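 Coffee bean alpha-galactosidase 2 nM, substrate 4-MU-alpha-Gal 80 uM, pH 4.5 citrate/Tween-20, 20 min RT. Cpd titration 0.7 nM–77 uM. Stop pH 10, fluorescence 365/440 nm; Hill-equation AC50.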
# [3] = Cell Viability - LYMP1-002 - Assay at 16 hr (AID 948); conditions: LYMP1-002 lymphoblastoid cell viability; series mostly up to 92.2 µM; note: potency is the fitted concentration of half-maximal effect
# How it was run: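 Seed 2500 LYMP1-002 cells per well in complete medium and hold 5 hr at 37 C. Add compound across a concentration series and incubate 16 hr at 37 C. Add CellTiter-Glo, wait 30 min at room temperature, read luminescence.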
# [4] = MultiTox-Fluor Cytotoxicity Assay - LYMP1-002 - Live Cells (AID 955); conditions: LYMP1-002 lymphoblastoid live-cell protease fluorescence viability; series mostly up to 46.1 µM;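 note: potency is the fitted concentration of half-maximal effect; cells exposed to compound for 16 hours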
# How it was run: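 Read-out is live-cell protease activity (cell-permeant GF-AFC substrate, fluorescence Ex/Em=405/510), where a decrease indicates acute toxicity. Human lymphoblastoid cells were treated 16 hours at 37 C in a concentration series, and AC50 values came from standard Hill modelling.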
# [5] = MultiTox-Fluor Cytotoxicity Assay - LYMP1-003 - Live Cells (AID 962); conditions: LYMP1-003 lymphoblastoid cells, MultiTox-Fluor live-cell protease fluorescence; series mostly up to 92.2 µM;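 note: potency is the fitted concentration of half-maximal effect; cells exposed to compound for 16 hours at 37 °C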
# How it was run: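 qHTS, 1536-well; 2500 cells/well LYMP1-003; 5 hr 37 C settle; cpd 16 hr 37 C; MultiTox-Fluor reagent 60 min RT; live-cell protease fluor. 405/510; Hill-fit AC50; tetraoctylammonium bromide pos. ctrl.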
# [6] = Cell Viability - LYMP1-003 - Assay at 24 hr (AID 963); conditions: LYMP1-003 lymphoblastoid cell viability; series mostly up to 92.2 µM; note: potency is the fitted concentration of half-maximal effect
# How it was run: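 Cells seeded at 2500/well, 5 hr at 37 C; compounds added; 24 hr at 37 C; CellTiter-Glo added, 30 min room temperature; luminescence read. Decrease in ATP taken as cytotoxicity, AC50 from Hill modelling.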
structure (smiles),measurement,setting,value
NNC(=O)c1ccc(O)cc1,outcome,[1],inactive
same,outcome,[2],inactive
c1ccc2c(c1)[I+]c1ccccc1-2,outcome,[1],inactive
same,outcome,[2],inactive
[Cl-].[Cl-].[Hg+2],Potency,[3],10 µM (active)
same,Potency,[4],10 µM (active)
same,Potency,[5],15.8 µM (active)
same,Potency,[6],7.94 µM (active)
C[C@H](N)CN1CCc2ccc(Br)cc21,outcome,[1],inactive
same,outcome,[2],inactive
CCCN(CCC)[C@@H]1CCc2cccc(O)c2C1,outcome,[1],inactive
same,outcome,[2],inactive
C[N+](C)(C)CC#CCN1CCCC1=O,outcome,[1],inactive
same,outcome,[2],inactive
NC(=O)CI,outcome,[1],inactive
N#CCCN,outcome,[1],inactive
same,outcome,[2],inactive
CC(C)(C)c1cc(C=C(C#N)C#N)cc(C(C)(C)C)c1O,outcome,[1],inactive
same,outcome,[2],inactive
CCCn1c(C)c(C(=O)c2ccc3ccccc3c2)c2ccccc21,outcome,[1],inactive
same,outcome,[2],inactive
CCCN(CCC)C1Cc2cc(OC)c(OC)cc2C1,outcome,[1],inactive
same,outcome,[2],inactive
COc1ccc2c(c1)/C(=C/c1cnc[nH]1)C(=O)N2,outcome,[1],inactive
same,outcome,[2],inactive
C[N+](C)(C)CCOC(=O)CBr,outcome,[1],inactive
same,outcome,[2],inactive
Clc1cc(I)cc(Cl)c1NC1=NCCN1,outcome,[1],inactive
same,outcome,[2],inactive
Cc1sc2ccccc2c1CC1=NCCN1,outcome,[1],inactive
same,outcome,[2],inactive
COc1ccc2[nH]c3c(c2c1)CCNC3,outcome,[1],inactive
same,outcome,[2],inactive
CCCn1c(=O)c2[nH]c(C3CCCC3)nc2n(CCCOC(=O)c2ccc(S(=O)(=O)F)cc2)c1=O,outcome,[1],inactive
same,outcome,[2],inactive
CN1CCC(c2c[nH]c3ccc(O)cc23)CC1,outcome,[1],inactive
same,outcome,[2],inactive
O=[N+]([O-])c1ccc2nc(N3CCNCC3)ccc2c1,outcome,[1],inactive
same,outcome,[2],inactive
CCCN(CCC)CCc1c[nH]c2ccc(C(N)=O)cc12,outcome,[1],inactive
same,outcome,[2],inactive
CC(C)NP(=O)(NC(C)C)OP(=O)(NC(C)C)NC(C)C,outcome,[1],inactive
same,outcome,[2],inactive
Cc1[nH]c2ccc(O)cc2c1CCN,outcome,[1],inactive
same,outcome,[2],inactive
O=[N+]([O-])c1cc(O)c(O)c([N+](=O)[O-])c1,outcome,[1],inactive
same,outcome,[2],inactive
CC(=O)NBr,outcome,[1],inactive
same,outcome,[2],inactive
CN1CCc2cccc(Cl)c2CC1,outcome,[1],inactive
same,outcome,[2],inactive
NC(=O)c1cc(N2CC2)c([N+](=O)[O-])cc1[N+](=O)[O-],outcome,[1],inactive
same,outcome,[2],inactive
c1ccc2cc(CC3=NCCN3)ccc2c1,outcome,[1],inactive
same,outcome,[2],inactive
COc1ccc2[nH]cc(CCN)c2c1,outcome,[1],inactive
same,outcome,[2],inactive
NC(N)=NOCC[C@H](N)C(=O)O,outcome,[1],inactive
same,outcome,[2],inactive

# — PubChem BioAssay (NCATS)
